The record followed here is ChEMBL document CHEMBL4513216, “Probing the Open Global Health Chemical Diversity Library for Multistage-Active Starting Points for Next-Generation Antimalarials” (ACS Infect Dis, 2020).

Each structure is given as a SMILES string. The whole screen tested about 69,000 compounds, of which about 8,600 (12%) showed an effect of 50% or more. The list comes from a sample in which strong results are over-represented; it also holds similar structures and randomly drawn compounds.

In the assay the test system is Plasmodium berghei. Briefly: Screen against P. berghei liver stage (PbLuc), transformed with Luciferase, at 10uM. The assay is classed as functional, HepG2. The following applies: tested at 10 uM.
`CCCN1CCC(CNC(=O)C2(c3ccccc3)CCC2)C1` (stereo not given): the INHIBITION is recorded as 42.9%.
Then `NC(=O)NC(=O)CCn1ccc(-c2ccc(F)cc2)n1`, with 16.2%; and `c1ncn(CC2CCCN(Cc3nnc(C4CC4)o3)C2)n1` (stereo not given), with -0.74%; and `CC(OCC1CC1)C(=O)N1CCCN(Cc2cscn2)CC1` (stereo not given), with 11.67%.
On to `CC(C1CCN(Cc2c(Cl)ccc(O)c2Cl)CC1)N1CCN(C)CC1` (stereo not given), for which the INHIBITION is 21.145%.
With `CCn1ccc(C(=O)Nc2ccc3c(c2)C(C)(C)C(=O)N3C)n1`, the INHIBITION was found to be 40%.
For the compound `Cc1ccnc(N2Cc3cnn(Cc4ccc(F)cc4)c3C2)n1`, the INHIBITION was 39.1%.
Then `CCCN1CCc2nc(SCc3ccc(F)cc3)[nH]c(=O)c2C1`, with 20%; and `Cc1nn(C)cc1Cn1c(=O)ccc2ccccc21`, with 33%.
In the case of `CN(C)CC(=O)N1CCOCC(Cc2ccccn2)C1` (stereo not given), the INHIBITION came out at -20.6%.
Regarding `Cc1ccc(C(=O)N2CCn3c(COCC4CC4)cnc3C2C)s1` (stereo not given), the INHIBITION was -3.24%.
Then `Cc1nc(-c2ccccc2)sc1CSCCC(N)=O`, with 60.8%; and `COc1ccc(CNC(=O)CCc2nnc3ccccn3c2=O)cc1`, with 25.3%; and `Cc1ccc(NC(=O)N2CCOC(C(N)=O)C2)cc1C(F)(F)F` (stereo not given), with -14.3%.
Turning to `Cc1c(CN2Cc3nccn3CC2c2ccccc2)cnn1C` (stereo not given), the INHIBITION is reported as 14.435%.
For `CC(C(=O)Nc1sccc1C(N)=O)N(C)CCOc1ccccc1` (stereo not given) the value was 94%; for `CCCc1n[nH]c(C2CN(CCc3cccs3)CCO2)n1` (stereo not given), -23.9%.
For `c1cnn(Cc2ccc(CN3CCC4(CCCNC4)C3)cc2)c1` (stereo not given) the value was 3.96%; for `Cc1nn(CC(=O)N2CCN(Cc3cnn(C)c3C)CC2)cc1Br`, -5.92%; for `CCn1c(NCc2ccccn2)nc2c(C)nn(C)c2c1=O`, 18.4%.
As for `CCc1nc(C(=O)N2CC(C(C)C)Nc3ccccc32)c[nH]1` (stereo not given), the INHIBITION is on record as 3.13%.
Regarding `COCCNC(=O)c1ccc2c(=O)n3c(nc2c1)CCN(C)CC3`, the INHIBITION is -48.5%.
For `Cc1nn(C)c2c(=O)n(Cc3ccccc3)nnc12` the value was 28.89%.
Regarding `Cc1cnc(NC(=O)c2csc(NCC(C)C)n2)s1`, the INHIBITION is given as 83.8%.
For `COc1c(CNC(c2ccccc2)c2ccc(F)cc2)c(C)nn1C` (stereo not given) the value was 35.4%.
For `CCN(CC)CC(=O)NCCc1csc(N2CCCC2)n1` the value was 9.48%; for `NC(=O)CSc1ccccc1NC(=O)C1CCCC1`, -53.6%; for `CC(C)c1noc(CN(C)C(c2ccc(F)cc2)c2cccnc2)n1` (stereo not given), 38.6%.
For `Cc1ccc(F)c(NS(=O)(=O)c2cc3c(c(C(=O)O)c2)OCCO3)c1` the value was 14.1%; for `Cn1cccc1CNC(=O)N(CCO)C1CCCc2ccccc21` (stereo not given), 26.8%.
`CNC(=O)CCN1CCCCCC1c1ccc(C)o1` (stereo not given): the INHIBITION turned out to be 72.5%.
For the compound `CCN1c2ccc(-c3cncn3CC(=O)NC(C)(C)C)cc2CC1C` (stereo not given), the INHIBITION is reported as 59.3%.
For `NC(=O)C1CN(C(=O)Nc2ccccc2N2CCCCCC2)CCO1` (stereo not given) the value was -22.7%; for `COCCc1noc(CN2CCCCC2Cn2nc(C)cc2C)n1` (stereo not given), 18.4%; for `CCc1nc(C2CCCN(C(=O)c3cccc(Cl)c3)C2)no1` (stereo not given), -19.9%.
`Cc1ccc(C2COCCN2C(=O)c2cccc(N(C)C)c2)o1` (stereo not given): the INHIBITION was 32.9%.
For `CC1CCCN(C(=O)c2csc(S(N)(=O)=O)c2)CC1` (stereo not given) the value was 11.5%.
For `C/N=C1/c2cc3cc(OC)ccc3n2CCN1Cc1ccccc1` the value was 67.6%.
In the case of `Cn1cc(CN2CCCC3(CCN(C(=O)c4cnccn4)C3)C2)cn1` (stereo not given), the INHIBITION was 49.7%.
As to `O=C(COc1ccccc1)N1CCCC1c1ccc[nH]1` (stereo not given), the INHIBITION is given as -23.3%.
For `COc1ccc(CC(=O)N2CCC[C@@H](N)[C@@H]2c2ccccc2F)cc1` the value was 44.8%; for `Cc1cc(F)cc(S(=O)(=O)NCCCN2CCC(O)CC2)c1`, 25.1%; for `CC(C)(C)n1ncc2c1NC(=O)CC2c1ccccc1` (stereo not given), 5.65%.
For `Clc1ccc(C2(CNC3=NCCN3)CC2)cc1` the value was 56.6%.
Regarding `CCN1CCC[C@@H]1CNC(=O)c1cc(COc2ccccc2)[nH]n1`, the INHIBITION came to 33.4%.
On to `Cc1nc(C)n(C2CCCN(C(=O)c3ccn(C(C)C)n3)C2)n1` (stereo not given), for which the INHIBITION was -2.53%.
Consider `CCc1nc(CN(C(C)=O)C2CCN(Cc3ccccc3F)C2)no1` (stereo not given), for which the INHIBITION is -11.4%.
Consider `CCc1nc(C2CCCN(C(=O)c3ccc(O)nc3)C2)no1` (stereo not given), for which the INHIBITION turned out to be 43.2%.
Take `Cc1csc(Nc2cc(C3CN(c4ccncn4)C3)nc(C)n2)n1`: the INHIBITION came to 68.4%.
Then `O=C(Nc1cnn(CC(F)F)c1)c1cccc(-n2cnnn2)c1`, with 20.6%.
As for `COc1ccccc1CN1CCCCC1c1n[nH]cc1-c1cc(C)no1` (stereo not given), the INHIBITION came out at 24.8%.
For `Cn1c(C2CCCCN2C(=O)CN2CCCC2=O)nc2ccccc21` (stereo not given) the value was 61.5%; for `NC(=O)C1CN(c2ccc(Br)cn2)CCO1` (stereo not given), 69.7%.
On to `O=C(NC1(c2nc(C3CC3)no2)CCCCC1)c1ccncc1`, for which the INHIBITION is -3.19%.
For `COc1ccc(CN2CCCn3cnc(COCC4CC4)c3C2)cc1`, the INHIBITION is given as 42.6%.
Then `CN(Cc1nnc2n1CCC2)C(=O)c1ccc2c(c1)OCCCO2`, with 26.4%; and `Cc1cccnc1NC(=O)NCc1cccnc1OC(C)C`, with 19.4%.
Then `N#Cc1ccc(N2CCN(c3ccc4nncn4n3)CC2)nc1`, with -23.4%; and `Cc1ncsc1C(=O)NC1CCN(CCC(=O)Nc2ccccc2)CC1`, with -5.07%.
`CN(Cc1ccoc1)C(=O)C1CCN(C(=O)C2CCCC2)CC1`: the INHIBITION is reported as 61.1%.
Then `COc1ccc2[nH]cc(C(=O)N3C[C@@H](O)[C@H](N4CCCC4)C3)c2c1`, with 11.8%; and `CC1CCCN(C(=O)CCc2cccnc2)C1` (stereo not given), with 20.9%.
Then `Cc1noc(C(C)C)c1C(=O)N1CCC(n2cccn2)CC1`, with 26.5%; and `CNc1snc(C)c1C(=O)N1CCCC(n2nc(C)nc2C)C1` (stereo not given), with 19.4%; and `CCn1cc(CN2CCN(CC(O)c3cc(C)ccc3C)CC2)c(C)n1` (stereo not given), with 43.6%.
Take `CN(Cc1cccs1)C1CCC[C@@H]2CN(C(=O)c3cnccn3)C[C@H]12` (stereo not given in full): the INHIBITION was 37.9%.
`COc1ccccc1C(C)(C)NC(=O)c1cc(NC(C)=O)ccc1F`: the INHIBITION is listed as -52.3%.
Take `Cn1c(CN2CCCCC2)nnc1C1CCCN(c2ccncc2F)C1` (stereo not given): the INHIBITION was -2.43%.
For `Cc1nc(C)n(CC2CCCN(Cc3cccc(C(N)=O)c3)C2)n1` (stereo not given) the value was -43.5%.
Then `COc1ccc(S(=O)(=O)N2Cc3c(CN(C)C)nn(C)c3C2)cc1`, with -6.23%.
For `CN(C)C(=O)CN1C(=O)CO[C@@H]2CN(c3ccccn3)C[C@H]21` the value was 21.7%; for `CC(C)CS(=O)(=O)N1CCC2(CN(c3ccsc3)C(=O)CN2C)C1` (stereo not given), 23.6%.
`Cc1nc2c(Nc3cccc(C#N)c3)nc(N)nc2n1C`: the INHIBITION turned out to be -42.8%.
Turning to `COCc1ncn2c1CN(C(=O)c1ccc3ccccc3n1)CC2`, the INHIBITION was -6.3%.
As to `CNC(=O)c1cccc(CNC(C)c2ccc(F)cc2N(C)C)c1` (stereo not given), the INHIBITION turned out to be 66.8%.
As to `O=C(CCn1cncn1)N1CCCC(CO)(CCCc2ccccc2)C1` (stereo not given), the INHIBITION turned out to be 72.3%.
Consider `Cn1cnc2cc(CCC(=O)Nc3n[nH]c(C4CC4)n3)ccc21`, for which the INHIBITION is 41.5%.
Then `CC(=O)N1CCCC1c1cccc(Cc2ccc(F)cc2)n1` (stereo not given), with 13.6%; and `O=C(NCc1cc(-c2ccccc2)no1)NC1CCCCNC1=O` (stereo not given), with -24.8%.
For `O=C(Nc1cn[nH]c1)c1ccncc1` the value was 35.95%; for `Cc1c[nH]c(C2COCCN2C(=O)CCc2c(C)n[nH]c2C)n1` (stereo not given), -3.65%.
Turning to `CN(C)CCOCC1CN(CC2CCOCC2)Cc2nnn(C)c21` (stereo not given), the INHIBITION is given as 13%.
As to `COC(=O)c1cc(C)nc(N2CCN(Cc3ccn(C(C)C)c3)CC2)n1`, the INHIBITION was 24.2%.
`O=c1ccncn1Cc1csc(C2CC2)n1`: the INHIBITION is 57.5%.
In the case of `Cn1cnc2c1CCN(Cc1csc(-c3ccccc3F)n1)C2`, the INHIBITION is 70.7%.
Then `CCCn1ncc(-c2ccnc(NC3CCCc4ccccc43)n2)c1C` (stereo not given), with 77.2%.
Then `Cc1nc(CNC(=O)NCC2(C)CCCc3ccccc32)no1` (stereo not given), with -21.9%; and `CC(=O)N1CCC2(CC1)c1ncc(-c3ccccc3)n1CCN2C`, with 43%.
In the case of `Cc1cnn(CCNCC(=O)N2CCN(c3ncccn3)CC2)c1`, the INHIBITION was determined as 25.1%.
Consider `Cn1ccc2c(C(=O)N3CCCC(c4nnc[nH]4)C3)cccc21` (stereo not given), for which the INHIBITION worked out at -66.9%.
For `O=C(CSC1=NS(=O)(=O)c2cc(F)ccc2N1)Nc1ccc(Cl)c(Cl)c1` the value was 57.3%.
As for `COc1ccccc1OC1(C(=O)O)CCN(c2nccnc2OC)CC1`, the INHIBITION is 3.03%.
Then `CN1CCN(C(=O)Cc2ccc(F)cc2)Cc2cccnc21`, with -69.9%; and `O=C1CCC(C(=O)NCc2nn(-c3ccccc3)c3c2CCC3)CN1` (stereo not given), with 41.9%; and `COC(=O)C1CCN(c2cc(C)nc(-c3ccncc3)n2)CC1`, with -53.5%.
With `CNC(=O)c1n[nH]c2c1C(c1cccc3[nH]ccc13)CC(=O)N2` (stereo not given), the INHIBITION is 24.4%.
`CCCOC1CCCN(C(=O)c2cc(CN(CC)CC)c(CC)o2)C1` (stereo not given): the INHIBITION was 18.5%.
For `O=c1[nH]c(-c2ccncc2)ncc1-c1ccnc(NC2CC2)n1` the value was 18.9%; for `COc1ccc(CN2CC[C@@H]3[C@H]2CCC(=O)N3c2cnn(C)c2)cc1`, 61.9%.
With `Cc1cc(C)nc(N2CCC(c3ccnc(N(C)C)n3)CC2)n1`, the INHIBITION came to 75.9%.
Then `CCc1nnc2n1CCN(C(=O)c1ccnc(N(C)C)c1)C2`, with 19.2%; and `O=C(NCC1(c2cccs2)CCCCC1)N1CCOC(CO)C1` (stereo not given), with -39.4%.
For `COCC(=O)N1CCCCC1c1ccnc(Nc2cnccn2)n1` (stereo not given) the value was -26.2%; for `Cc1ccc(S(=O)(=O)N2CCCC3(CCCN3S(C)(=O)=O)C2)cc1F` (stereo not given), -21.1%.
Then `Cc1nc(CN(C)C2CCN(Cc3ccc(Cl)s3)C2)no1` (stereo not given), with -35.7%.
